25 sequences from the supplement of paper PMC3545927 can be followed below.

This test deals with furin, P09958. Put plainly: furin cleavage Z-score vs untreated control; higher = more cleavage, active = 3.5 or more, inactive = 1 or less, 8 variable residues between constant flanks. The procedure, abridged:
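Sequencing of released DNA, tagged with adapters by PCR, gave read counts used as abundance. That DNA was freed when purified furin cut N-terminally bead-bound 8-mer peptides fused to a cDNA oligonucleotide, in 0.01 ml reactions at 1:10 enzyme:substrate in 50 mM HEPES pH 7.5 with CaCl2 and NaCl, lasting 7.5, 15 or 30 min. The cleavage Z-score was the lowess-adjusted log count versus furin-free reactions, scaled by median absolute deviation.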

The list shows a part of the results. No count for the full screen is at hand.

furin, P09958, sequence (P09958 whole entry, the tested form may be a part): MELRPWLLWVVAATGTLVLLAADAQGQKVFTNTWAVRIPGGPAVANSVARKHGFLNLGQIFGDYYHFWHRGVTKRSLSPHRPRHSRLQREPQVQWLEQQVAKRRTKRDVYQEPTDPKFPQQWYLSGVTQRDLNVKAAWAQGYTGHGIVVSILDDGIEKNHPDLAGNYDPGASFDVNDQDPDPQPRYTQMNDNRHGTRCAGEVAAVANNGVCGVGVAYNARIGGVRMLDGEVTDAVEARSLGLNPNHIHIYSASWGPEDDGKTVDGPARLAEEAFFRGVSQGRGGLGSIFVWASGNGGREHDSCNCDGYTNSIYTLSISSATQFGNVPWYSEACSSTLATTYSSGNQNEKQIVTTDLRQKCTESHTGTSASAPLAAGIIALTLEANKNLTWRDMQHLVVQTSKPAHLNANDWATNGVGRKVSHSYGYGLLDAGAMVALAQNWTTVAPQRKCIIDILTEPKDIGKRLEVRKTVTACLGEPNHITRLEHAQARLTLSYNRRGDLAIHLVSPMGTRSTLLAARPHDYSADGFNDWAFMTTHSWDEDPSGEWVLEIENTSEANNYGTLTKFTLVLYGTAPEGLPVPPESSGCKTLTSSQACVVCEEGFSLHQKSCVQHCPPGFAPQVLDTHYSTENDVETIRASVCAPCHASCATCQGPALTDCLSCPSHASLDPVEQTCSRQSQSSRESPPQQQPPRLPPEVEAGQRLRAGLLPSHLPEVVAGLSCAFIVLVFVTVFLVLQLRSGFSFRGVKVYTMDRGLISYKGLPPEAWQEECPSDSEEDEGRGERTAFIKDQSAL

On to CAIFLRLKRRAGNASASA [FS-800], for which the “furin cleavage Z-score” value was 3.63 (active) (7.5 min), 3.18 (15 min) and 3.43 (30 min).
As to CAAMRRLKRRAGNASASA [FS-1304], the “furin cleavage Z-score” value runs as follows: (7.5 min) 8.73 (active); (15 min) 7.83 (active); (30 min) 8.17 (active).
On the same counts, the results for CASDVVCCSMAGNASASA [HC2117] are 1.61, -1.16 (inactive) and 0.074 (inactive).
As for CAMEEGSQHLAGNASASA [HC2], the “furin cleavage Z-score” value by setting is: (7.5 min) -0.0457 (inactive); (15 min) -0.462 (inactive); (30 min) 1.87.
Regarding CAYVTGMTTDAGNASASA [HC1211], the “furin cleavage Z-score” value is -0.923 (inactive) (7.5 min), -0.868 (inactive) (15 min) and -1.18 (inactive) (30 min).
On to CAQDAVSRTQAGNASASA [HC900], for which the “furin cleavage Z-score” value is -0.887 (inactive) (7.5 min), -1.13 (inactive) (15 min) and -1.41 (inactive) (30 min).
For the sequence CADLEVVTSTAGNASASA [HC2271], the “furin cleavage Z-score” value was -1.06 (inactive) (7.5 min), 0.142 (inactive) (15 min) and -0.409 (inactive) (30 min).
On to CAGYIPLVGAAGNASASA [HC228], for which the “furin cleavage Z-score” value is, setting by setting: (7.5 min) -0.438 (inactive); (15 min) -0.464 (inactive); (30 min) -0.124 (inactive).
The like results for CALRRRMRRRAGNASASA [FS-1368] were, in that order, 3.44, 4.48 (active) and 4.37 (active).
Turning to CALEHRRMRRAGNASASA [FS-349], the “furin cleavage Z-score” value (7.5 min) was 11 (active), the “furin cleavage Z-score” value (15 min) was 10.5 (active) and the “furin cleavage Z-score” value (30 min) was 9.29 (active).
The like results for CASTPCSAGLAGNASASA [HC2556] were, in that order, -0.924 (inactive), -0.11 (inactive) and -0.471 (inactive).
Regarding CAWEECSQHLAGNASASA [HC1668], the “furin cleavage Z-score” value is 2.53 (7.5 min), 0.743 (inactive) (15 min) and 0.0767 (inactive) (30 min).
For CAGTPCSAHLAGNASASA [HC2476], the “furin cleavage Z-score” value is -0.662 (inactive) (7.5 min), -0.917 (inactive) (15 min) and -0.0259 (inactive) (30 min).
As for CAATPCSGSWAGNASASA [HC1823], the “furin cleavage Z-score” value (7.5 min) was -0.934 (inactive), the “furin cleavage Z-score” value (15 min) was -0.493 (inactive) and the “furin cleavage Z-score” value (30 min) was -0.88 (inactive).
The like results for CAEHVTSTWVAGNASASA [HC2175] were, in that order, -1.96 (inactive), 1.55 and 0.829 (inactive).
On the same counts, the results for CARLRRDTQQAGNASASA [FS-2494] are 8.34 (active), 9.45 (active) and 7.24 (active).
As for CARDRRMMSQAGNASASA [FS-2653], the “furin cleavage Z-score” value was 0.37 (inactive) (7.5 min), 0.534 (inactive) (15 min) and 0.367 (inactive) (30 min).
For CARLKRIISHAGNASASA [FS-2706], the “furin cleavage Z-score” value (7.5 min) is 0.518 (inactive), the “furin cleavage Z-score” value (15 min) is -1.37 (inactive) and the “furin cleavage Z-score” value (30 min) was -0.856 (inactive).
For CARLRRRTSHAGNASASA [FS-2716], the “furin cleavage Z-score” value was 1.21 (7.5 min), 1.27 (15 min) and 4.1 (active) (30 min).
On the same counts, the results for CARIRRRASQAGNASASA [FS-2032] are 3.16, 3.54 (active) and 4.94 (active).
For CARLRRVVGQAGNASASA [FS-1747], the “furin cleavage Z-score” value by setting is: (7.5 min) 0.978 (inactive); (15 min) -0.277 (inactive); (30 min) 1.66.
On the same counts, the results for CARLRRVSHQAGNASASA [FS-1861] are -2.01 (inactive), 0.557 (inactive) and 1.98.
The like results for CARLRREPGGAGNASASA [FS-2713] were, in that order, -0.934 (inactive), -0.299 (inactive) and -0.815 (inactive).
On the same counts, the results for CARLRRQKLSAGNASASA [FS-2576] are 0.0621 (inactive), 0.201 (inactive) and -0.745 (inactive).
CARLRRAADHAGNASASA [FS-2712]: the “furin cleavage Z-score” value by setting is: (7.5 min) 8.97 (active); (15 min) 8.17 (active); (30 min) 7.64 (active).
